Screening results as filed in PubChem.
Hits are enriched below; roughly 4.1% of the tested compounds scored in any of these assays.
FBA Mtb inh = inhibits M. tuberculosis FBA enzyme; inhibition, % at 1 µM; purified M. tuberculosis FBA, fluorescence read-out; 360,000 compounds, 2.3% hits; AID 588726; P9WQA3; in the data active = inhibition above about 27%;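 also: 0% = vehicle and 100% = reference inhibitor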
Rv3671c protease = inhibits the M. tuberculosis serine protease Rv3671c; inhibition, % at 5.96 µM; 320,000 compounds, 0.048% hits; P9WHR9; AID 2606; in the data active = inhibition above about 38%;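 also: extracellular domain of Rv3671c used as enzyme; 0% = enzyme with DMSO and 100% = no enzyme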
Target sequence (P9WHR9 whole entry, looked up, the tested form may be a part): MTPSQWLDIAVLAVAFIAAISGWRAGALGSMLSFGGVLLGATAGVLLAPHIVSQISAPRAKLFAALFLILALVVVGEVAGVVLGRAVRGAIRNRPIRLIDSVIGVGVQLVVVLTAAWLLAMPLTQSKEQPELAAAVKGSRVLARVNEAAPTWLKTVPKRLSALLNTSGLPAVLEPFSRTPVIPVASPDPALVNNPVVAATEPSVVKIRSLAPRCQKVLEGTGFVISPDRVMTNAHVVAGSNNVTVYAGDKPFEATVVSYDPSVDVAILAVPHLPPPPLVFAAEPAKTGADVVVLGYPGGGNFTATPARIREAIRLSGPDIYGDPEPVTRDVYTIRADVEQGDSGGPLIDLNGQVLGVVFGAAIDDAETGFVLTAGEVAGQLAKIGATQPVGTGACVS
GDH-TPI inh = counter-screen for M. tuberculosis FBA inhibitors: GDH-TPI coupled enzymes. inhibition, % at 4.8 µM. 360,000 compounds, 1.2% hits. GDH-TPI coupled enzyme counterscreen, NADH absorbance; in the data active = inhibition above about 30%;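 also: 0% = DMSO wells and 100% = wells lacking the enzyme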
Vc quorum ag = inducers of Vibrio cholerae quorum light production without autoinducers | V. cholerae BH1578 lux reporter, luminescence, 6 h | activation, % at 18.7 µM | 350,000 compounds, 0.16% hits; in the data active = activation mostly above about 9.7%, no sharp cut-off
RecA intein inh = inhibitors of M. tuberculosis RecA intein splicing | P9WHJ3 | 290,000 compounds, 0.75% hits | AID 2221 | cell-free RecA intein splicing, fluorescence | inhibition, % (no concentration beside the values); in the data active = inhibition above about 30%;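 also: 0% = vehicle wells and 100% = reference inhibitor control wells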
Mtb UGM inh = blocks M. tuberculosis UGM enzyme; 320,000 compounds, 0.06% hits; AID 504406; purified UGM, fluorescence polarization probe displacement; P9WIQ1; inhibition, % at 10 µM; in the data active = inhibition above about 10%, passing the limit was not always enough
Numbers without * were called inactive; i = inactive; nt = no result shown; + = active, no number.

SMILES	FBA Mtb inh	Rv3671c protease	GDH-TPI inh	Vc quorum ag	RecA intein inh	Mtb UGM inh
CC(=O)Nc1ccc(N2C(=O)c3cccc(NC(C)=O)c3C2=O)cc1	-2.4	-4.7	0.9	0.4	nt	-1.0
COc1ccc(-c2csc(-n3cccn3)n2)cc1	2.3	-9.7	9.5	-0.5	3.3	1.4
CCOc1ccc(S(=O)(=O)N(C)c2ccc(OCC(=O)NCCc3ccc(OC)cc3)cc2)cc1	-0.4	5.7	5.1	i	-9.0	0.8
COc1ccc(N2CCN(CCCNC(=O)Cn3c(=O)c4cccn4c4ccccc43)CC2)cc1	0.5	-2.8	2.6	i	-1.6	-3.3
O=c1[nH]c(CSc2cccc[n+]2[O-])nc2ccccc12	2.0	-5.3	13.4	i	-1.2	-0.2
CC(=O)Nc1ccc(SC[C@H](C)CN2CC[C@H](O)CCC2=O)cc1	0.0	-1.5	6.0	-0.4	nt	-0.9
COc1ccc(-c2cc(C(=O)N3CCOCC3)c3cc(C)ccc3n2)cc1	157.3*	-6.0	14.5	4.0	1.0	4.7
COc1ccc(-c2cc(=O)c3c(O)cc(O)cc3o2)cc1	2.3	-27.2	33.7*	-0.3	nt	0.4
C=C(C)COc1ccc2c(C)c(CCC(=O)NC3CC3)c(=O)oc2c1	+	-0.3	17.6	-4.3	-2.1	0.3
CC(=O)Nc1cc(-c2ccccc2)cn2c(-c3ccc(F)c(Cl)c3)cnc12	3.9	nt	13.4	i	nt	nt
Cc1nc2ccccc2c(=O)n1/N=C/c1ccc(N(C)C)cc1	0.2	0.5	41.0*	i	3.5	-1.9
Cc1ccc2cc3cc(C(=O)NCCC(C)C)oc3nc2c1	22.1	-1.4	27.9	i	-2.2	0.8
O=[N+]([O-])c1ccc(NCc2ccc(Cl)cc2)nc1	-3.0	7.6	33.8*	-1.6	4.6	2.5
O=C(c1ccc(NS(=O)(=O)c2ccc(Cl)c(Cl)c2)cc1)N1CCOCC1	-0.6	nt	-5.3	0.0	nt	nt
CCC(=O)Nc1c(C#N)c2nc3ccccc3nc2n1C1CCCCC1	11.0	-7.5	-10.1	0.1	6.9	-1.3
CN(C)c1ccc(/C=N/NC(=O)c2ccco2)cc1	-3.2	-5.6	47.4*	-0.4	-2.7	3.1
CCN1C(=O)CC(N2CCN(c3ccc(C(=O)c4ccccc4)cc3)CC2)C1=O (configuration not stated)	1.7	-3.5	28.4	i	5.8	0.5
O=C(N/N=C/c1ccc(O)cc1O)/C(=C/c1ccccc1)CCO	0.5	17.8	41.1*	-1.6	-16.9	-0.5
C[C@@H](CO)NC(=O)c1[nH]cnc1C(=O)Nc1cccc(Cl)c1	-1.6	nt	8.1	-0.4	nt	nt
CCN(CC)c1ccc(C=Nc2ccc(C)cc2)c(O)c1	-2.0	-1.3	45.3*	-0.3	nt	0.4
N#Cc1nc(-c2cccs2)oc1N1CCOCC1	+	-0.9	27.8	-0.5	-2.4	-1.6
CCCCN1CC(C)(C)Oc2cccc(F)c2S1(=O)=O	-2.1	nt	-6.6	i	nt	nt
CC1CN(c2oc(-c3cccs3)nc2C#N)CC(C)O1 (configuration not stated)	+	4.5	20.3	i	0.4	-1.9
Cc1cc(C(=O)O)cc(S(=O)(=O)NNC(=O)c2cccs2)c1C	2.6	2.3	-3.7	-1.4	2.5	5.3
Cc1cccn2c(=O)c3cc(C(=O)NC(C)C)c(=N)n(Cc4ccncc4)c3nc12	+	3.0	1.9	-4.6	-382.6	-3.9
SMILES	FBA Mtb inh	Rv3671c protease	GDH-TPI inh	Vc quorum ag	RecA intein inh	Mtb UGM inh
COc1ccccc1C(=O)Oc1ccc2ccc(=O)oc2c1	116.5*	10.2	15.5	-0.7	-87.0	-0.3
COc1cc(C(=O)C(=O)c2ccc(O)c(OC)c2)ccc1O	-1.9	6.6	35.3*	i	5.3	-2.2
COc1ccc(C(=O)/C=C/Nc2ccc(S(N)(=O)=O)cc2)cc1OC	8.4	7.0	57.5*	-0.3	-9.1	0.3
Cc1ccc(S(=O)(=O)ON2C(=O)c3ccccc3C2=O)c(C)c1	39.9*	4.8	8.3	i	nt	-2.0
O=[N+]([O-])c1cccc(C2CC(c3ccccc3)=NN2c2ccccc2)c1 (configuration not stated)	-0.2	1.8	19.4	-2.0	7.3	1.1
Cc1ccc(CN2C(=O)C(C)Nc3ncnc(N4CCN(c5ccccn5)CC4)c32)cc1 (configuration not stated)	3.0	-9.9	-0.5	6.7	18.7	0.8
Cc1cc(C(O)c2ncc(-c3ccccc3)[nH]2)ccc1F (configuration not stated)	4.1	nt	11.5	-0.8	nt	nt
CCN(C(=O)COc1ccc(C(C)=O)cc1)c1cccc2ccccc12	6.9	0.2	12.6	i	nt	-0.8
COc1cc(C(=O)N/N=C/c2sc(=O)n(-c3ccccc3)c2Cl)cc(OC)c1OC	-3.9	1.1	45.6*	-1.6	-1.0	0.8
CCOc1ccc2nc(-c3ccccc3)[nH]c2c1	188.6*	6.4	2.4	-1.7	-2.8	-0.8
Cc1c(/C=N/Nc2ccc(C(=O)O)cc2)c2ccccc2n1C	4.4	4.0	40.5*	-0.4	-6.3	-3.5
COc1cc2c3nnc(-c4ccc(F)cc4)c-3cn(Cc3cccc(C)c3)c2cc1OC	10.7	-19.9	-12.0	nt	-14.0	9.0
Cc1cccc(N=Cc2c(O)n(-c3ccccc3C)c(=O)[nH]c2=O)c1	-1.6	-3.6	47.8*	i	-2.9	0.2
Cc1cccc(C(=O)N[C@H](C(=O)Nc2ccc3c(c2)OCO3)C(C)C)c1	0.0	4.0	-1.8	-0.9	nt	5.7
CN1CCCN=C1COC(=O)C(O)(c1ccccc1)C1CCCCC1 (configuration not stated)	-0.9	6.0	3.4	29.2*	-1.2	-0.4
Cc1ccc(C(=O)N/N=C/c2ccc(-c3ccccc3[N+](=O)[O-])o2)cn1	1.9	-21.1	23.7	-0.2	61.5*	5.0
Cc1ccc(NC(=S)NC(=O)c2ccc(-c3ccc(Cl)cc3)o2)c(O)c1	1.7	2.0	15.8	0.0	1.0	1.7
CN(C)c1ccc(/C=N/NC(=O)C(=O)N2CCCCCC2)cc1	3.7	-8.4	35.5*	-0.6	nt	0.5
COCCCNC(=S)N(CCCO)Cc1cc2cc3c(cc2[nH]c1=O)OCO3	21.9	0.9	32.2*	-0.6	nt	0.5
O=C(c1ccco1)N1N=C(c2cccs2)CC1c1cc([N+](=O)[O-])ccc1O (configuration not stated)	-4.2	-11.2	45.4*	i	5.6	2.5
